Screens (PubChem)
BRCA1 expr up: qHTS Assay to Identify Small Molecule Activators of BRCA1 Expression | MCF7-BRCA1-FFLuc reporter, luminescence, 48 h; response scale: scaled: vehicle 0%, 10 µM genistein 100% | Potency, µM (highest dose often 46.1 µM), actives largely listed as activators | actives 1.1% (n = 380,000) | AID 624202, 2012; further: nearly all actives have a fitted effect of over 80% in size
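Using MCF7 cells harboring a BRCA1 firefly luciferase reporter, plated 2 h before compound pinning, the screen measured luminescence after 48 h incubation. Responses were normalized to DMSO and 10 microM genistein, then fitted for concentration-effect.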
B2AR arrestin: qHTS assay of beta-arrestin-biased ligands of beta2-adrenergic receptor; actives 0.02% (n = 330,000); Beta-2 adrenergic receptor (Homo sapiens), P07550; Potency, µM (series often up to 46.1 µM), usual class: activators; AID 492947, 2010; beta-arrestin recruitment to beta2AR, cell-based reporter; further: nearly all actives have a fitted effect of over 65% in size
PTHR1 ag: qHTS for PTHR1 Agonists: Primary Screen. Potency, µM (series often up to 115 µM), hits mostly activators. HEK293 GP2 PTHR1 cells, GloSensor cAMP luminescence, 1 h. AID 743266, 2014. Parathyroid hormone/parathyroid hormone-related peptide receptor (Homo sapiens), Q03431. actives 0.075% (n = 410,000); further: nearly all actives have a fitted effect of over 55% in size
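HEK-293-derived GP2 cells expressing PTHR1 and a GloSensor cAMP reporter, 3,000/well, plated overnight, given luciferin plus IBMX (each 0.5 mM as added) for 1 h at 37 °C, then compound for 1 h at 37 °C. Luminescence was read after 15 min at room temperature.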
DRD3 antagonist: qHTS of D3 Dopamine Receptor Antagonist: qHTS. D(3) dopamine receptor (Homo sapiens), P35462. D3R cells, DiscoveRx beta-arrestin luminescence, antagonist mode; active compounds read low. max response, negative = inhibition, %. actives 2.5% (n = 360,000); in the data active means max response below about -50%; inconclusive means no clear call, values can overlap the other calls
Target sequence (P35462 whole entry, looked up): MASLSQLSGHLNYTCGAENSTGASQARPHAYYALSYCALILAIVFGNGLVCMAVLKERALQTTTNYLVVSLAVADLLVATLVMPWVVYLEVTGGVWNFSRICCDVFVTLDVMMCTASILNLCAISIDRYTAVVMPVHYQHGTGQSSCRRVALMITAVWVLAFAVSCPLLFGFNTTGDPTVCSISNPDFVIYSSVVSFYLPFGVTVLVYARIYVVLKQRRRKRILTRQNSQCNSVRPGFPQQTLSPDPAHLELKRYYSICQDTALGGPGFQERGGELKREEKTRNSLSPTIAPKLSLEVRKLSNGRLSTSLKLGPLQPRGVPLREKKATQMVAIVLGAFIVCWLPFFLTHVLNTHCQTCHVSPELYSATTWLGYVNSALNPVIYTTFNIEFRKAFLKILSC
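Cells expressing the human receptor were seeded at 1500 cells/well, incubated overnight at 37 degrees C in 5% CO2, then exposed to library compounds with dopamine controls for 90 minutes at 37 degrees C before luminescent detection.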
RGS4 inh: Inhibitors of Regulator of G Protein Signaling (RGS) 4: qHTS. Transcreener GDP fluorescence polarization, RGS4-accelerated GTP hydrolysis. Regulator of G-protein signaling 4 (Homo sapiens), P49798. AID 504845, 2011. Potency, µM (doses to about 114 µM), actives largely listed as inhibitors. actives 0.039% (n = 390,000); further: nearly all actives have a fitted effect of over 75% in size
Target sequence (P49798 whole entry, looked up): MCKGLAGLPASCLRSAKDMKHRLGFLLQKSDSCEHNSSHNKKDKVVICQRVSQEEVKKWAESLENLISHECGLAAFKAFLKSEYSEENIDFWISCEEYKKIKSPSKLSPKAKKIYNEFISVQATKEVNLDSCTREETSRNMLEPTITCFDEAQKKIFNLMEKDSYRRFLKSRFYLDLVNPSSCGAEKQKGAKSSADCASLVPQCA
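MLSMR compounds (23 nl, pin-transferred) preincubated 10 min at room temperature with a 500nM (2x) first reagent, then RGS4 at 900nM (2x) plus Transcreener GDP mix added; fluorescence polarization (620/688 nm) read before and after 90 min at 30 °C.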
DRD3 agonist: qHTS of D3 Dopamine Receptor Agonist: qHTS; D(3) dopamine receptor (Homo sapiens), P35462; max activation, %; AID 652048, 2013; actives 0.58% (n = 410,000); D3R DiscoveRx beta-arrestin cells, luminescence, 90 min; in the data active means max activation above about 30%
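Agonist-mode cell screen: cells plated at 1500/well and incubated overnight at 37 °C, then exposed to library compounds for 90 min at 37 °C. Detection reagent was added for 30–60 min at room temperature, and luminescence was read.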
Of the large screens only hits and unclear results are named; the others gave an inactive call; ! = not active in a repeat. The list is not random: actives were taken first. Their share in the collection is about 3.7%. Unless noted, the call rests on the fitted dose curve; in most records, active means well fitted curve in the direction sought with a large enough effect; inconclusive means small, poorly fitted or top-dose-only effect, or another doubt; inactive means no such curve, though single readings can be large; an effect the other way counts as inactive or inconclusive.

Cc1ccc(CN(Cc2ccco2)C(=O)COc2ccccc2C)cc1	DRD3 agonist 36 (no result: B2AR arrestin, DRD3 antagonist)
Cc1ccc(CNCCCSc2nc(C)cc(C)n2)cc1	DRD3 antagonist -92
CN1CCN(CCc2nc3cc(NC(=O)c4ccco4)ccc3n2C)CC1	none
CSCc1ccc(C(=O)NCc2ccc(C)cc2)cc1	none
CC(=O)Nc1ccc(C)cc1-c1nc2ccccc2n(CC(=O)c2ccc(Cl)cc2)c1=O	none (no result: BRCA1 expr up, B2AR arrestin, DRD3 antagonist)
Cc1ccc(CN2C(=O)C(C)Nc3ncnc(N4CCN(c5ccccn5)CC4)c32)cc1 (stereo not drawn)	DRD3 antagonist -132
C[n+]1ccc(/C=C/c2cc[n+](C)c3ccccc23)c2ccccc21	none (no result: B2AR arrestin, PTHR1 ag, DRD3 antagonist, RGS4 inh, DRD3 agonist)
Cc1nc2ccc(Cl)cn2c1[N+](=O)[O-]	none (no result: B2AR arrestin, RGS4 inh)
O=C(CSc1nc2[nH]ncc2c(=O)[nH]1)NCc1ccccc1	DRD3 antagonist -59
CN1CCN(c2nc(C#N)cc(-c3ccccc3)n2)CC1	DRD3 antagonist -74
CC(=O)c1ccc(N2C(=O)N(CC(=O)c3ccc(F)cc3)c3ccccc3S2(=O)=O)cc1	none (no result: B2AR arrestin, DRD3 antagonist)
CC(C)(C)n1cnc2cc(NC(=O)c3cccs3)ccc21	BRCA1 expr up inconclusive
O=C(CCS(=O)(=O)c1ccccc1)N1CCN(c2ccccc2)CC1	BRCA1 expr up 3.2µM
CCOC(=O)N1CCC(Nc2c(Nc3ccc(F)cc3)c(=O)c2=O)CC1	DRD3 antagonist -89
CCC(c1nnnn1Cc1cccs1)N1CCN(C2CCCC2)CC1 (stereo not drawn)	DRD3 antagonist -63
COc1cccc2c1cc1c(=O)n(CC(=O)N3CCN(c4ccccc4F)CC3)nc(C)n12	none (no result: BRCA1 expr up, B2AR arrestin, DRD3 antagonist)
CCOc1ccc(CCNC(=O)C2CCCN(S(=O)(=O)N3CCOCC3)C2)cc1OCC (stereo not drawn)	none
CC(=O)N1CCCc2cc(S(=O)(=O)NCc3ccc(N(C)C)cc3)ccc21	none (no result: BRCA1 expr up, B2AR arrestin, DRD3 antagonist)
COc1cccc(CNC(=O)C(CC(C)C)NS(=O)(=O)c2ccc3c(c2)oc(=O)n3C)c1 (stereo not drawn)	none (no result: BRCA1 expr up, B2AR arrestin, DRD3 antagonist)
COc1ccc(CC(=O)Nc2cc(C)on2)cc1OC	none
COc1ccc(C(=O)NC(=O)Nc2ncccc2C)cc1	BRCA1 expr up 2.8µM
COc1ccc(/C=C/C(=O)Nc2ccccc2C(F)(F)F)cc1	BRCA1 expr up 3.2µM
CCCCC#Cc1ccc2c(c1)COc1c3ccccc3nn1-2	BRCA1 expr up inconclusive, DRD3 agonist 31.5
CCn1nc(C(=O)OCC(=O)Nc2nc(-c3ccc(OC)cc3)cs2)c2ccccc2c1=O	BRCA1 expr up 6.31µM, DRD3 agonist 35.2
COc1ccc(-c2coc3cc(OC)ccc3c2=O)cc1	BRCA1 expr up 2.8µM (no result: B2AR arrestin)
CC(C)CCn1c(=O)c2ccccc2n2c(CN3CCOCC3)nnc12	DRD3 antagonist -54
Cc1ccc(-n2cc(C(=O)OCc3ccc(F)c(F)c3)c3ccccc3c2=O)cc1	none (no result: BRCA1 expr up, B2AR arrestin, DRD3 antagonist)
C=CS(=O)(=O)c1sc(Cl)c(N2CCOCC2)c1[N+](=O)[O-]	DRD3 antagonist -72, RGS4 inh inconclusive
N/C(=N\OC(=O)COc1ccc(Cl)cc1Cl)c1cccnc1	BRCA1 expr up 7.9µM
Cc1cccc(C(=O)Nc2scc(-c3ccc(Br)cc3)c2C(=O)O)c1	none (no result: B2AR arrestin)
Cc1ccc(N=C2C(=O)Nc3ccccc32)cc1C	none
CCc1nnc(NC(=O)C2COc3ccccc3O2)s1 (stereo not drawn)	BRCA1 expr up 11µM
COc1ccccc1/C=C/CN1CCCCC1	DRD3 antagonist inconclusive
CCC(C(=O)Nc1c(C)cccc1C)n1c(-c2ccc(-c3ccccc3)cc2)nc2ccccc21 (stereo not drawn)	DRD3 agonist 71 (no result: BRCA1 expr up, B2AR arrestin, RGS4 inh)
O=C(c1cccc(Cl)c1)N1CCN(CCCc2ccccc2)CC1	DRD3 agonist 33
COc1ccccc1N1CCN(CCC(=O)Nc2ccc(F)cc2)CC1	DRD3 antagonist -98
CNC(=S)NNC(=O)CCn1nc(C)c(Br)c1C	DRD3 antagonist inconclusive (no result: B2AR arrestin)
COc1ccc2c(c1)-c1c(sn(-c3ccc(OC)c(OC)c3)c1=S)C(C)(C)N2	DRD3 antagonist -59
O=c1c([N+](=O)[O-])c(O)c2ccccc2n1Cc1ccccc1	none
CC(=O)Nc1ccc(NC(=O)C(Cc2ccccc2)N2Cc3ccccc3C2=O)cc1 (stereo not drawn)	none (no result: BRCA1 expr up, B2AR arrestin, DRD3 antagonist)
CC(C)NC(=O)Cn1nnc(-c2ccccc2)c1COc1ccc2ccccc2c1	none (no result: B2AR arrestin, RGS4 inh)
O=C1C(Cc2ccccc2)Nc2ncnc(N3CCN(c4ccccc4)CC3)c2N1Cc1ccc(Br)cc1 (stereo not drawn)	DRD3 antagonist -151
COc1ccc(-c2coc3cc(OC4OC(CO)C(O)C(O)C4O)ccc3c2=O)cc1 (stereo not drawn)	BRCA1 expr up inconclusive
O=C(CN1CCCc2ccccc21)N1CCc2ccccc21	none
COc1ccc(-c2cc(C#N)nc(N3CCN(C)CC3)n2)cc1	DRD3 antagonist inconclusive
CN[C@@H]1[C@@H](O)[C@@H](O[C@@H]2[C@@H](O)[C@H](OC3OC(CN)=CCC3N)[C@@H](N)C[C@H]2N)OC[C@]1(C)O (stereo partly drawn)	none (no result: BRCA1 expr up, B2AR arrestin, PTHR1 ag, DRD3 antagonist, RGS4 inh)
CCC[C@H]1CC(=O)C=C(c2ccc(OC)cc2)ON1C(=O)OC(C)(C)C	none (no result: B2AR arrestin)
COc1cccc(NC(=O)CN2C(=O)CSc3ccc(S(=O)(=O)N4CCCC4)cc32)c1	none (no result: BRCA1 expr up, B2AR arrestin, DRD3 antagonist)
CN(Cc1ccc(Cl)cc1Cl)C(=O)C1CSC2(C)CCC(=O)N12 (stereo not drawn)	none (no result: B2AR arrestin, RGS4 inh)
Cc1cc(C)c2nc(N3CCN(C(=O)c4ccco4)CC3)sc2c1	BRCA1 expr up 13µM
CCc1ccc(-c2cc(C)no2)cc1S(=O)(=O)NCCCN1CCN(c2ccccc2)CC1	DRD3 antagonist -77.2
NC1=NC(=O)/C(=C\C=C\c2ccccc2)S1	none
O=S1(=O)N[C@H](Cc2ccccc2)COc2cc(N3CCN(Cc4ccccc4F)CC3)ccc21	DRD3 antagonist inconclusive (no result: B2AR arrestin, RGS4 inh)
CNS(=O)(=O)c1cn(CC(=O)NCc2cccc(OC)c2)cc1S(=O)(=O)NC	none
CCCCCCCCCn1c2c(c(=N)c3c1CCC3)CCC2	DRD3 antagonist -55.6
CCCCSc1cc(=O)[nH]c(N)n1	none
O=[N+]([O-])c1cc(C(F)(F)F)ccc1NC1CCN(Cc2ccccc2)CC1	DRD3 antagonist -74
